Drawing on ChEMBL document CHEMBL4513216, “Probing the Open Global Health Chemical Diversity Library for Multistage-Active Starting Points for Next-Generation Antimalarials” (ACS Infect Dis, 2020), this text covers INHIBITION for 53 compounds.

About 8,600 (12%) of roughly 69,000 compounds showed an effect of 50% or more. This is one part of a sample in which strong results are shown more often than they occur.

The assay relates to Plasmodium berghei. The assay is described as follows: Screen against P. berghei liver stage (PbLuc), transformed with Luciferase, at 10uM. The following applies: tested at 10 uM. Type of assay: functional, HepG2.
Regarding `Cn1ccnc1CN1CCN(Cc2ccc(C#N)cc2F)CC1`, the INHIBITION is 15.15%.

Regarding `Cc1ncc(CN2CCN(c3ccc4nncn4n3)C(C)C2)s1` (stereo not drawn), the INHIBITION stood at 8.64%.

Regarding `CCc1noc(CC)c1CNC(=O)Nc1ccc2[nH]nnc2c1`, the INHIBITION amounted to 27.2%.

As for `CC(=O)NS(=O)(=O)c1ccc(F)c(C(F)(F)F)c1`, the INHIBITION worked out at 54.7%.

For `Cc1ccsc1C(=O)Nc1ccc(N2CCC(O)CC2)c(C#N)c1`, the INHIBITION turned out to be 96.1%.

Turning to `Cn1cc(CN2CCC(c3[nH]ncc3S(C)(=O)=O)C2)cn1` (stereo not drawn), the INHIBITION was found to be 8.53%.

For `O=C(c1ccsc1)N1CCN2C[C@H](OCc3cccnc3)C[C@H]2C1`, the INHIBITION is 21.6%.

Take `Cc1ccc(N2CCCC(N(C)c3nn4cc(C)nc4s3)C2)nn1` (stereo not drawn): the INHIBITION worked out at -21.9%.

`O=C(C1CCCO1)N1C[C@@H]2CCN(c3cnccn3)C[C@@H]2C1` (stereo partly drawn): the INHIBITION is 28.4%.

In the case of `Cc1cc(N2CCC(O)CC2)nc(C2CCCN2C)n1` (stereo not drawn), the INHIBITION was determined as 9.6%.

For `Cc1cc(NC(=O)C(C)NCCn2cccn2)no1` (stereo not drawn), the INHIBITION was determined as 58.9%.

Consider `CCN1CCN(C(=O)NCCOc2ccc3c(c2)OCO3)CC1`, for which the INHIBITION was 2.63%.

Turning to `Cc1ccccc1C(=O)N1CCOC2(CNCCOC2)C1` (stereo not drawn), the INHIBITION was 55.1%.

Consider `Cc1ccc(N2C[C@H](C(=O)NCC3CC3)[C@@H]3CCO[C@@H]3C2)nn1`, for which the INHIBITION was determined as 42.7%.

As to `CC(C)N(C)Cc1cnc2n1CCN(CCc1ccccc1)C2`, the INHIBITION is 8.47%.

As for `Cc1nc(C2CCCN(C(=O)c3ccc(OCC4CC4)nc3)C2)no1` (stereo not drawn), the INHIBITION is recorded as 8.64%.

For the compound `CC(C)C(=O)N1CCN(Cc2csc(-c3ccccn3)n2)CC1`, the INHIBITION worked out at 47.4%.

Turning to `Cc1cc(C(=O)N2CCN(Cc3ccsc3)CC2)c(C)n1C1CC1`, the INHIBITION is listed as -1.14%.

Turning to `CO[C@@H]1CCC[C@@H](NC(=O)C(C)(C)c2cccc(F)c2)[C@H]1O`, the INHIBITION worked out at 10.855%.

Take `NC(=O)c1sc2ccccc2c1C1CCN(S(=O)(=O)N2CCOCC2)C1` (stereo not drawn): the INHIBITION is listed as -24.4%.

`O=C(C[S+]([O-])Cc1ccccc1F)N1CCc2sccc2C1` (stereo not drawn): the INHIBITION is -13.9%.

For `CC(C)=CCN1C(=O)[C@@H]2CC[C@H]1CN(C(=O)CCc1nnc(Cl)[nH]1)C2`, the INHIBITION is -15.3%.

As for `O=C(Nc1nncs1)NC1CCN(Cc2ccccc2)C1` (stereo not drawn), the INHIBITION is listed as 12.433%.

As to `CC(C)NC(=O)CN1CCN(CC2CCOc3ccccc3C2)CC1` (stereo not drawn), the INHIBITION worked out at -19.8%.

With `CN(Cc1ncc(C(C)(C)C)o1)CC1CCCN1c1cccnn1` (stereo not drawn), the INHIBITION came to 86.6%.

For the compound `CC(=O)N1CCC(c2nn(C)c3nccnc23)C1` (stereo not drawn), the INHIBITION was determined as -2.11%.

`Cc1nn(C)cc1S(=O)(=O)NCC(C)Cn1cc(Cl)cn1` (stereo not drawn): the INHIBITION was determined as 18.4%.

Turning to `CC(C)c1ocnc1C(=O)N1CCC(=O)Nc2cccnc21`, the INHIBITION is listed as 4.13%.

`CCNC(=O)[C@@H]1C[C@H](N)CN1Cc1ccc2cccc(Cl)c2n1`: the INHIBITION is recorded as 35.4%.

Regarding `Cc1cc(OCC(=O)N2CCCC(c3nccs3)C2)no1` (stereo not drawn), the INHIBITION amounted to -19.6%.

Consider `CCOC(=O)c1cnn(C2CCN(C(=O)CC3CCCC3)CC2)c1N`, for which the INHIBITION came to 26.1%.

As for `Cc1cccc(C(=O)N2CCc3c(CN(C)C)nn(C)c3C2)n1`, the INHIBITION is given as 38.3%.

For `Fc1ccc(C(NCc2nnc(-c3ccco3)o2)C2CCC2)cc1` (stereo not drawn), the INHIBITION is on record as 82.3%.

With `CCN1CCn2c(C)cnc2C12CCN(C(=O)NC)CC2`, the INHIBITION is 6.27%.

With `CN1CCCCC1CCC(=O)NCCCn1nccc1C1CC1` (stereo not drawn), the INHIBITION is given as 47.7%.

With `COc1cccc([C@H]2CN(C(=O)c3noc4c3CCCC4)C[C@@H]2N)c1`, the INHIBITION was 31.4%.

Regarding `c1ccc(NCc2ccc(Cn3ccnc3)cc2)nc1`, the INHIBITION is 6.7%.

Consider `Cc1cccc(C)c1OCC(C)Nc1nc(N)nc2c1CCNC2` (stereo not drawn), for which the INHIBITION is 42.6%.

For the compound `CN(C)[C@@H]1CN(Cc2ccc(O)cc2)C[C@H]1c1cn(C)c2ccccc12`, the INHIBITION is recorded as 40.9%.

As to `CCn1ccc(NC(=O)CCc2c(C)nn(C)c2C)n1`, the INHIBITION came to 38.7%.

`Cc1cnn(CC2CCN(CC(O)COc3ccc(F)cc3)CC2)c1` (stereo not drawn): the INHIBITION was 56.1%.

Consider `CC(=O)N1CCC(n2nccc2-c2cnc(N(C)CCO)nc2)CC1`, for which the INHIBITION is listed as 11.5%.

`CCCc1n[nH]c(C2CN(C(=O)CCCn3cccn3)CCO2)n1` (stereo not drawn): the INHIBITION is on record as 1.81%.

Consider `Cc1nc(-c2cccc(Cl)c2)n(CC(=O)NCC2CCCO2)c(=O)c1C` (stereo not drawn), for which the INHIBITION worked out at 13.8%.

Take `Cc1cc(NC(=O)CNC2CCc3ncnn3C2)on1` (stereo not drawn): the INHIBITION is reported as 6.67%.

In the case of `CCN(CC)C(=O)CN(C)Cc1nc2c(cnn2C)c(=O)[nH]1`, the INHIBITION was determined as 37.2%.

With `Cc1ccc(-c2noc(C(C)NS(C)(=O)=O)n2)cc1` (stereo not drawn), the INHIBITION is given as 1.8%.

In the case of `Cc1ccc(CN2C[C@@H]3CN(c4ncccn4)C[C@@H]3C2)cc1`, the INHIBITION is 40.8%.

For the compound `Cc1cccc2nc(CN3CCCC3Cn3cncn3)cn12` (stereo not drawn), the INHIBITION was 5.03%.

For the compound `O=c1[nH]c(NC2CCCC2)nc2nccc(-c3cccs3)c12`, the INHIBITION is reported as 52.2%.

With `CCC(CO)N(Cc1cccnc1)C(=O)c1ccc(C)[nH]c1=O` (stereo not drawn), the INHIBITION was 35.1%.

As to `O=C(c1ccc(-c2cn[nH]c2)nc1)N1CCC(N2CCOCC2)CC1`, the INHIBITION worked out at 10.1%.

With `CC1C(=O)NCCN1CCOc1ccc(C#N)cc1` (stereo not drawn), the INHIBITION is listed as -17.2%.
